For one compound, residual activity results are on record in ChEMBL document CHEMBL2218924, “A broad activity screen in support of a chemogenomic map for kinase signalling research and drug discovery” (Biochem J, 2013).

Broadly, the residual activity is the signal under treatment as a percentage of the control signal.

Assay [1] deals with T1, Ephrin type-A receptor 3 (Homo sapiens) (UniProt P29320).
T1 sequence (whole entry): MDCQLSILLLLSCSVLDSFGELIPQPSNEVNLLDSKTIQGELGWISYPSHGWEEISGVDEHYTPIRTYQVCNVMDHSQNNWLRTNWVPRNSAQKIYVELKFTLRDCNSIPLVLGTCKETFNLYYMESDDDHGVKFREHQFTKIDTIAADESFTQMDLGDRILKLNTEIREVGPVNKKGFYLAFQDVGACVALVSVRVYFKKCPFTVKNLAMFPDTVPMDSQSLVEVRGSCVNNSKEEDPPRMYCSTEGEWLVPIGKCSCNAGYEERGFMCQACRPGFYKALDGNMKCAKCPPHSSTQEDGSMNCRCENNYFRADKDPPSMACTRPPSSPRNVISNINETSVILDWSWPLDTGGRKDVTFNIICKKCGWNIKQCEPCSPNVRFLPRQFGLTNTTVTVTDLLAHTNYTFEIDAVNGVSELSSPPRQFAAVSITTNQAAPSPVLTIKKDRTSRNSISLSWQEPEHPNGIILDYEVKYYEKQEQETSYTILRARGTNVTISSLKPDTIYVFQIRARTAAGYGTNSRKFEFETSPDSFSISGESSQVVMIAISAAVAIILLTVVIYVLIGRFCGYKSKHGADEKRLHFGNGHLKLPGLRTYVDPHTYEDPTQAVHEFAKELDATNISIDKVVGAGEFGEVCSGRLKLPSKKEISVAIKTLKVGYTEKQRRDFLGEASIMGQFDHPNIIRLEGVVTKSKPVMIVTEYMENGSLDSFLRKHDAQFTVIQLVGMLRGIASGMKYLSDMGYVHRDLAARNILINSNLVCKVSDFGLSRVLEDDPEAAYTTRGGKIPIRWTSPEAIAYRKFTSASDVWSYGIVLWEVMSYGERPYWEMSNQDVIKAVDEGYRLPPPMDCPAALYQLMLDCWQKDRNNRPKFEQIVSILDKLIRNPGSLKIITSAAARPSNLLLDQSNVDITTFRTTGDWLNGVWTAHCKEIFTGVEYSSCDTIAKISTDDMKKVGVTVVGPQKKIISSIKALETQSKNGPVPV
Conditions: at 10 µM.

In assay [2] the target is Ephrin type-A receptor 4 (Homo sapiens) (UniProt P54764). Conditions: at 1 µM.
Chain of Ephrin type-A receptor 4 (Homo sapiens) (P54764 whole entry): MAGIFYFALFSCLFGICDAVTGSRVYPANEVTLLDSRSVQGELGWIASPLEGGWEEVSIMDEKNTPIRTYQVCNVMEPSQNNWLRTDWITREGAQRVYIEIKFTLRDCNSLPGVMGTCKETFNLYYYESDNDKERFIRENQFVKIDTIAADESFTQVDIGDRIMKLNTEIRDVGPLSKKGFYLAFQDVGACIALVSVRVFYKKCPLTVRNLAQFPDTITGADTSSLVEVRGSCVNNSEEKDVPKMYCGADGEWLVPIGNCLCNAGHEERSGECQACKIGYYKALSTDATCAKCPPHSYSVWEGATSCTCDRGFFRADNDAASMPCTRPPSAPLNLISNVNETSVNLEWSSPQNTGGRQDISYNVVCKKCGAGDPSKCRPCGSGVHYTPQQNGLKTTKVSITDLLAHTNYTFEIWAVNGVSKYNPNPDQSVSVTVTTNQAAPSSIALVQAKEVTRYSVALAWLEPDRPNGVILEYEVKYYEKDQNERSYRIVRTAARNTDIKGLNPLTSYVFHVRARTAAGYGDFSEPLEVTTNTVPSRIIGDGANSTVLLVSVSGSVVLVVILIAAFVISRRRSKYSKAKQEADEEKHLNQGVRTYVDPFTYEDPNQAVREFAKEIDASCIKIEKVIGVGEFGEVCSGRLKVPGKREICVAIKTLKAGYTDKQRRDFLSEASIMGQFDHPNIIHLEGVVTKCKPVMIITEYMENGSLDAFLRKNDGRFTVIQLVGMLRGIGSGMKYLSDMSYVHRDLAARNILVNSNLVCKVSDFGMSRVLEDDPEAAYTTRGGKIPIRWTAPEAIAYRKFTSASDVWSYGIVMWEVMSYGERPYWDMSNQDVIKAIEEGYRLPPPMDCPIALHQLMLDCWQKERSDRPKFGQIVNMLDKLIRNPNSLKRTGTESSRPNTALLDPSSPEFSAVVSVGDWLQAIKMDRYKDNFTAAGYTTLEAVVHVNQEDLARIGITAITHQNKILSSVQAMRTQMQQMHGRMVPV
Assay [3] has the same target. Conditions: at 10 µM.
The target in assay [4] is Ephrin type-A receptor 5 (Homo sapiens) (UniProt P54756). Conditions: at 1 µM.
Chain of Ephrin type-A receptor 5 (Homo sapiens) (P54756 whole entry): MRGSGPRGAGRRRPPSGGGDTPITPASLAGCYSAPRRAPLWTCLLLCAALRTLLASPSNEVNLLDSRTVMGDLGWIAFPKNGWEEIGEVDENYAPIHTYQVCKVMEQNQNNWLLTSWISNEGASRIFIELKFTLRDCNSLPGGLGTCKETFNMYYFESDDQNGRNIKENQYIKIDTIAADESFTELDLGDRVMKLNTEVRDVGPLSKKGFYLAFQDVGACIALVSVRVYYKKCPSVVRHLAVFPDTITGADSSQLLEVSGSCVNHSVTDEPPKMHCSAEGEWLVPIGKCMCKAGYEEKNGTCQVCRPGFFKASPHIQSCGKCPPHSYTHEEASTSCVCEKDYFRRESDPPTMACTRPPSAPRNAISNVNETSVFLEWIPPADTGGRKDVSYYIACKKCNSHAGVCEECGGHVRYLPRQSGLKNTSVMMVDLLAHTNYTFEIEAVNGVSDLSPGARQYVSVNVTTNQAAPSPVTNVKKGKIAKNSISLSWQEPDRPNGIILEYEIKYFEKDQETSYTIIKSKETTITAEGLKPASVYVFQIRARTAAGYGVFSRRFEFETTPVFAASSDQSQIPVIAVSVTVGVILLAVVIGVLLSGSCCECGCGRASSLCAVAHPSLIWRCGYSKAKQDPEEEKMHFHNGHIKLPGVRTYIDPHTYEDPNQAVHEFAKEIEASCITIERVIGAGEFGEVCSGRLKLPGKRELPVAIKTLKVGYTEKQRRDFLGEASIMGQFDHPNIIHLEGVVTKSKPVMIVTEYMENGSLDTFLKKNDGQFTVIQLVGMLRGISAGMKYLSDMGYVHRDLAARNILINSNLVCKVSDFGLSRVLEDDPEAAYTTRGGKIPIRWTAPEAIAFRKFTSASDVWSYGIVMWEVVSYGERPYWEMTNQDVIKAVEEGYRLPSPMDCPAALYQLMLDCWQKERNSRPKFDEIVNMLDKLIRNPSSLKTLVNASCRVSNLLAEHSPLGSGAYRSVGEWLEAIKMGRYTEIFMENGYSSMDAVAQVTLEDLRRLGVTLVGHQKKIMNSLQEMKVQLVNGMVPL
For assay [5] the target is unchanged. Conditions: at 10 µM.
Assay [6] deals with Ephrin type-A receptor 7 (Homo sapiens) (UniProt Q15375). Conditions: at 1 µM.
Chain of Ephrin type-A receptor 7 (Homo sapiens) (Q15375 28-998 limits assumed): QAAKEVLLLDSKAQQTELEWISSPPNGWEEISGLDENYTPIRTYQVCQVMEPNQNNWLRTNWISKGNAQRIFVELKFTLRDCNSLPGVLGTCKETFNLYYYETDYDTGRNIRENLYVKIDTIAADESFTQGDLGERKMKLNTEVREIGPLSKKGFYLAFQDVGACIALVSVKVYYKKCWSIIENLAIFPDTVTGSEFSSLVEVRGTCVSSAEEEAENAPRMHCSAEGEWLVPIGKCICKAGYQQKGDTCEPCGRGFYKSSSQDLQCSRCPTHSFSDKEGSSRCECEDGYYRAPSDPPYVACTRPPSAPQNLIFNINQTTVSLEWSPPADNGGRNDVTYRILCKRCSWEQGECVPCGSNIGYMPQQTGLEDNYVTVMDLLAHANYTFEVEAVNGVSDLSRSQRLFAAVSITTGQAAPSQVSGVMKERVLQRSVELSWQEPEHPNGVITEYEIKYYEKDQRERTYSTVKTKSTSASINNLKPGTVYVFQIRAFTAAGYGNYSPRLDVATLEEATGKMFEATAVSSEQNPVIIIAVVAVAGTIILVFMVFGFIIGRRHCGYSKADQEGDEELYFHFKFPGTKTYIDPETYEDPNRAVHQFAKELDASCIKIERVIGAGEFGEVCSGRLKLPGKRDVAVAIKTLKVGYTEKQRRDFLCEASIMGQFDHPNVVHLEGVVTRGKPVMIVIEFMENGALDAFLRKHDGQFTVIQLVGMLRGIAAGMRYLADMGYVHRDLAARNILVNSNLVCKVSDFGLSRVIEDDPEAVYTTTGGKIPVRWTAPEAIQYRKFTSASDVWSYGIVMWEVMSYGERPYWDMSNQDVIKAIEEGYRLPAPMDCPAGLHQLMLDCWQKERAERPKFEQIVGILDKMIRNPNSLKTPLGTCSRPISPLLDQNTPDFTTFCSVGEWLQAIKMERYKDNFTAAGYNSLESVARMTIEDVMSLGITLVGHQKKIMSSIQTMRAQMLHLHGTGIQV
For assay [7] the target is unchanged. Conditions: at 10 µM.
In assay [8] the target is T2, Ephrin type-A receptor 8 (Homo sapiens) (UniProt P29322).
T2 sequence (whole entry): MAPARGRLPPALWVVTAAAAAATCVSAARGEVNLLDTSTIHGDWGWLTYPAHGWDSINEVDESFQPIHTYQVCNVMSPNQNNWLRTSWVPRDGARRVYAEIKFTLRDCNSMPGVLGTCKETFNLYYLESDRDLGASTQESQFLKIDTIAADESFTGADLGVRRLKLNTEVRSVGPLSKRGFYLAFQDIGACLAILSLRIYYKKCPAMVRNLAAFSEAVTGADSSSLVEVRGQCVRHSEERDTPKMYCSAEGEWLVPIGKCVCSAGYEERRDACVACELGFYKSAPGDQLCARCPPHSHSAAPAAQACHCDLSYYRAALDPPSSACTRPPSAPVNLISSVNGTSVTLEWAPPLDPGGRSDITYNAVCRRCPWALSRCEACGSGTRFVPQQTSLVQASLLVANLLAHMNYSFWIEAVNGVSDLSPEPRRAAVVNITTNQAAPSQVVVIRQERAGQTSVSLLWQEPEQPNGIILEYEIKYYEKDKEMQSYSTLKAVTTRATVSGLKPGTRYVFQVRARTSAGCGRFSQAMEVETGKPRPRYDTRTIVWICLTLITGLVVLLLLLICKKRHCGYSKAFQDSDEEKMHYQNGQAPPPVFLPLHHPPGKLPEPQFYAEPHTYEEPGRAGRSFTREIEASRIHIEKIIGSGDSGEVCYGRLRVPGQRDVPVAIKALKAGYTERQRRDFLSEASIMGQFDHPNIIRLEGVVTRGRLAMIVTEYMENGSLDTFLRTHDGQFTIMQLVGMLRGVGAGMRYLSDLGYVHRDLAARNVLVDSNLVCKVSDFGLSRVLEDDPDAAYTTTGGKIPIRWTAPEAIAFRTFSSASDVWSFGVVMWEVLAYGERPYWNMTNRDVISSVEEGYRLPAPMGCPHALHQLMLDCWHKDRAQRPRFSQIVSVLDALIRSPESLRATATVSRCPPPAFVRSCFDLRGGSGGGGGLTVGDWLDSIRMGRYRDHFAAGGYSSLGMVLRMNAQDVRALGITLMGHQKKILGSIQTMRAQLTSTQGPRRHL
Conditions: at 1 µM.

Assay [9] deals with T2, Ephrin type-A receptor 8 (Homo sapiens). Conditions: at 10 µM.

On to `COc1cc2ncnc(Nc3ccc(OCc4ccccc4)cc3)c2cc1OC`, for which the residual activity stood at 113% in assay [1]; 118% in assay [2]; 93% in assay [3]; 116% in assay [4]; 104% in [5]; 109% in assay [6]. Besides, the residual activity in [7] turned out to be 90%; in [8], 118%; in assay [9], 101%.
